Bioassay records (PubChem BioAssay)
In the library only some 3.4% were active in any assay of this set; here they are far more common.
GPR151 ag – activators of human GPR151 | Q8TDV0 | PathHunter beta-arrestin GPR151 cells, luminescence | activation, % at 11.2 µM | 1% of 650,000 active | AID 1508602; in the data active = activation above about 4.9%
MITF inh – inhibitors of human MITF. AlphaScreen MITF homodimerization, bead proximity signal. inhibition, % at 2.6 µM. 0.91% of 650,000 active; in the data active = inhibition above about 50%
TEAD-YAP block – TEAD-YAP interaction inhibition. HEK-TIYL cells, TEAD-Gal4/YAP UAS-luciferase luminescence. inhibition, % at 9.12 µM. 1.4% of 640,000 active; in the data active = inhibition above about 32%
FBW7 act – activators of human E3 ligase FBW7. AID 1259310. 0.13% of 650,000 active. AlphaScreen FBW7–phospho-cyclin E peptide binding, activator screen. normalized activity (activation), % at 26.1 µM; in the data active = normalized activity above about 1.9%;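 also: purified mutant Fbw7 with reduced substrate affinity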
GPR151 conf act – confirmation of human GPR151 activators; shares compounds with GPR151 ag; GPR151 PathHunter beta-arrestin cells, luminescence, 90 min; % of EA-reagent control over plate median; activation, % at 11.2 µM; 6,700 tested, under 10 active;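 active = mean percent activation across replicates above the confirmation screen cutoff of 4.91%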
GPR119 ag – activates human GPR119 in a GPR151 counter-screen. GPR119 PathHunter beta-arrestin cells, luminescence, 90 min; 0 = compound-well median, 100 = enzyme-acceptor control. AID 1508611. activation, % at 11.2 µM. 0.3% of 6,700 active. shares compounds with GPR151 ag;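 active = mean percent activation in the counterscreen above 29.09%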;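 also: counterscreen on off-target GPR119 to flag nonselective hits from the GPR151 activator screen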
Of the large screens only hits and unclear results are named; the others gave an inactive call (follow-up assays come after a bar, where shown); ! = not active in a repeat.

CC1(C)CC(=O)C=C(NNC(=S)Nc2ccccc2)C1	none
Cn1c(NC(=O)c2ccco2)c(-c2cccs2)c(=O)c2ccccc21	GPR151 ag 6.6 | GPR151 conf act inactive | GPR119 ag inactive
O=C(c1n[nH]c(=O)c2ccccc12)N1CCCCCC1	GPR151 ag 5.6 | GPR151 conf act inactive | GPR119 ag inactive
COc1ccc(N2C(=O)/C(=C\c3ccc(OC)c(O)c3)C(=O)NC2=S)cc1	none
O=C(N/N=C/c1cccnc1)C12CC3CC(CC(C3)C1)C2	none
CC(O)c1nc2ccccc2n1CCOc1ccccc1F (centres undefined)	GPR151 ag 5.1 | GPR151 conf act inactive | GPR119 ag inactive
N#Cc1ccc(NC(=O)COC(=O)CCC(=O)c2ccc3c(c2)OCCO3)cc1	GPR151 ag 11 | GPR151 conf act 6.8 | GPR119 ag inactive
COc1ccc(C(=O)Nc2ccc(-c3nc4ccccc4[nH]3)cc2)cc1OC	none
CCCCOC(=O)c1cccc(-c2ccc(/C=C3\C(=O)N(CCO)C(=O)C(C#N)=C3C)o2)c1	GPR151 ag 8.9 | GPR151 conf act inactive | GPR119 ag inactive
COc1ccc(C(=O)c2sc3nc(C)cc(C)c3c2N)c(OC)c1	GPR151 ag 7.0 | GPR151 conf act inactive | GPR119 ag inactive
CCNc1cc(N2CCN(C)CC2)c2noc3c2c1C(=O)c1ccccc1-3	none
O=C(NCC1CCCO1)c1cc(Br)ccc1Cl (centres undefined)	none
O=C1Nc2ccc([N+](=O)[O-])cc2C1=Nc1ccc(C(=O)c2ccccc2)cc1	none
CCn1c(C)nc2cc(C(=O)NNC(=O)NC3CCCCC3)ccc21	none
O=C(CCC1(Cc2ccc(Cl)cc2)CCC(=O)N1)NCc1cccc2[nH]ccc12 (centres undefined)	none
CC(C)CCOc1ccc(-c2nn(-c3ccccc3)cc2/C=c2\sc3nc(-c4cccs4)nn3c2=O)cc1	GPR151 ag 7.0 | GPR151 conf act inactive | GPR119 ag inactive
Fc1cccc(CSc2nc(Nc3ccc4c(c3)OCO4)c3ccccc3n2)c1	GPR151 ag 5.0 | GPR151 conf act inactive | GPR119 ag inactive
O=C1CCCN1CCCNc1nc(N2CCC(N3CCOCC3)CC2)nc2c1ncn2C1CCCCC1	GPR151 ag 14 | GPR151 conf act inactive | GPR119 ag inactive
CC(C)N1CCN(Cc2ccc(OCCO)cc2)CC1CCO (centres undefined)	GPR151 ag 5.2 | GPR151 conf act inactive | GPR119 ag inactive
Cc1cc2ncn(CCC(=O)NC(C)(C)C)c2cc1C	GPR151 ag 5.3 | GPR151 conf act inactive | GPR119 ag inactive
C=CCOc1ccccc1/C=N/n1nnnc1N	none
CC1CCN(CCN2CCn3c2nc2ccccc23)CC1	none
CCn1c(C(=O)O)c(CNC2CCCC2)c2ccc(C)cc21	GPR151 ag 8.4 | GPR151 conf act inactive | GPR119 ag inactive
Cc1c(C(=O)N2CCc3ccccc32)sc2nc(-c3ccccc3)cn12	none
c1nc(NCc2ccc(CN3CCOCC3)cc2)c2c3c(sc2n1)CCC3	GPR151 ag 6.3, TEAD-YAP block 32.5 | GPR151 conf act inactive | GPR119 ag inactive
Nc1nc(N2CCC(N3CCOCC3)CC2)nc2c1ncn2Cc1ccc(C(F)(F)F)cc1	GPR151 ag 6.4 | GPR151 conf act inactive | GPR119 ag inactive
COc1ccc(OC)c(C2CC(=O)N3CN(c4ccccc4)CSC3=C2C#N)c1 (centres undefined)	GPR151 ag 5.7 | GPR151 conf act inactive | GPR119 ag inactive
C/C(CCC(=O)OC[C@H]1O[C@H](C#Cc2ccccc2)C=C[C@@H]1Oc1ccc(C)cc1)=N\O[C@H](C)CN1CCCc2nc(C)c(C)cc21	GPR151 ag 7.0 (no result: TEAD-YAP block) | GPR151 conf act inactive | GPR119 ag inactive
CCOC(=O)c1ccccc1NC(=O)C(C)N(c1ccc(C)cc1)S(C)(=O)=O (centres undefined)	GPR151 ag 5.9 | GPR151 conf act inactive | GPR119 ag inactive
O=C(NCc1ccccc1)c1ccccc1Nc1ccnc(Nc2ccc(N3CCOCC3)cc2)c1	GPR151 ag 10.6, TEAD-YAP block 37.2 | GPR151 conf act inactive | GPR119 ag inactive
CC(=O)N/C(=C\c1ccccc1)C(=O)NC(C)(C)C	GPR151 ag 5.6 | GPR151 conf act inactive | GPR119 ag inactive
O=C(Nc1ccccc1)c1ccccc1Nc1ccnc(Nc2ccc(N3CCOCC3)cc2)c1	none
c1csc(CNc2ncnc3nc[nH]c23)c1	none
C/C(=N/NC(=O)c1cccc(Cl)c1)c1ccc([N+](=O)[O-])o1	GPR151 ag 5.7 | GPR151 conf act inactive | GPR119 ag inactive
CCOc1ccc(NC(=O)C2=C(C)NC(=O)NC2c2cccc(Cl)c2)cc1 (centres undefined)	none
O=C(OCc1ccc(Cl)c(Cl)c1)c1cccnc1	none
